Over roughly 9,900 sequences, “r (bound/input frequency ratio)” has its median near 0.7; the highest 2% begin near 6.5. The sample holds the highest values, similar sequences and a random draw of the others, so the mix is not that of the screen.
B1: ENSMUSG00000031028.174|Tub|17:22 (ssRNA)
RNA: GGGAGUUCUACAGUCCGACGAUCGCUUCGAUAUCCGCAUGCUAAGAGGUAGCGGACCUCACACACGUUCACCAACAGCAAUGCUGAUCCCUGAGUAUAGGGCACAUGUCUCUUGGUUACCUCACUGGUUAAUGGCAGAGUUGAGAACCUCAAAUUCUUUUGUUCCUACUGUUGCCCAGAAACUAGACUCUCUGACCUGCUAGGGUCUAUUCUGCAUGUCCUUUCUCUUCCCAGUUCCAGAGAUGAAACCCCUCCGAGUUAAUGUAUAAGGUUGGAAACCUUUCAGUAGGGAAUCAGGCAGUUCCUCUUGCGGUCGCACUAGUGUGGAAUUCUCGGGUGUCAAGG
B2: ENSMUSG00000029028.255|Lrrc47 (ssRNA)
RNA: GGGAGUUCUACAGUCCGACGAUCGCUUCGAUAUCCGCAUGCUAGCUCACAGGUCCCUUUGAGUGGCUGUGGCAAGUACUCACCUACUAAGUGUUUAGGGUGGAGCUAUCCUGUGCUCACCCUGUCUCCCCCCAGUUCCUGCUGUUCCCUCCAGCCCAGCCCAGCCCAGGUGUGAGAUUCAUUGAGAUUUUUGAAACUGUUUUUACAGAUUCAAGCAGAACGCCUCUUUGUUCUAAUAAAAACCCUUGGUAACGACAUCUCUGCAUCAGCAGCCUUAGCACAUGCGUCUCCCAGGACAGUGUUGCUCUUGCGGUCGCACUAGUGUGGAAUUCUCGGGUGUCAAGG
B3: ENSMUSG00000029636.271|Wasf3|45:50 (ssRNA)
RNA: GGGAGUUCUACAGUCCGACGAUCGCUUCGAUAUCCGCAUGCUAAGUGAAAGCCCAUGUGCAAGCCCCUCCCUACGCCCUGCUUUGGCCACACACUGAGUGCUCUGUGCUGCGCCAUGGCCAUCCUGGAGCCUGCGCACACGUGGCCGCUGCUGUGACUCGCUGUCCUUGGUAAUUGGUGAGAGGCUUUUUCUUUCUUUCUCAGUUCUGCUUUUCCACACUGAGACCCACCAUGUUGACAUCAUCCUCGCGACGUUGACAUUUGAGCCUUUUGUUCUGUCUCCCAUGUGCCCUGUAGAACCCAGCUCUUGCGGUCGCACUAGUGUGGAAUUCUCGGGUGUCAAGG
B4: ENSMUSG00000022095.266|Fam160b2|1:10;49:69;116:120;252:257 (ssRNA)
RNA: GGGAGUUCUACAGUCCGACGAUCGCUUCGAUAUCCGCAUGCUAACACACACACAGAGAGAGAGAGAGAGAGCGAGCUAUGAAUGAAUGUGACACACACACACACACACACACAGAGAGAGAGAGAGAGAGAGAGAGCUGUGAGUACACAUGGGUGCUGCACACGGACAGGAGCAGAUCUUGGUGGAGUGGGUCUACACUUGAGAUUUGUACUCGUUUGAGAGGCUGGGCAAUACUCAAUGCACUUUGGCAUUUGCAUGGUGUCUUCACAACAGCACAGCAAUAAACAUUGUGAUACACACGACCUCUUGCGGUCGCACUAGUGUGGAAUUCUCGGGUGUCAAGG
B5: ENSMUSG00000022095.269|Fam160b2|31:51;98:102;234:239 (ssRNA)
RNA: GGGAGUUCUACAGUCCGACGAUCGCUUCGAUAUCCGCAUGCUAAGAGAGAGAGCGAGCUAUGAAUGAAUGUGACACACACACACACACACACACAGAGAGAGAGAGAGAGAGAGAGAGCUGUGAGUACACAUGGGUGCUGCACACGGACAGGAGCAGAUCUUGGUGGAGUGGGUCUACACUUGAGAUUUGUACUCGUUUGAGAGGCUGGGCAAUACUCAAUGCACUUUGGCAUUUGCAUGGUGUCUUCACAACAGCACAGCAAUAAACAUUGUGAUACACACGACAUGCUGACUCUCCCCAGUCUCUUGCGGUCGCACUAGUGUGGAAUUCUCGGGUGUCAAGG
B6: ENSMUSG00000022095.272|Fam160b2 (ssRNA)
RNA: GGGAGUUCUACAGUCCGACGAUCGCUUCGAUAUCCGCAUGCUAGAAUGAAUGUGAGUGUGUGUGUGUGUGUGUGUGAGAGAGAGAGAGAGAGAGAGAGAGCUGUGAGUACACAUGGGUGCUGGUGUGGGACAGGAGCAGAUCUUGGUGGAGUGGGUCUACACUUGAGAUUUGUACUCGUUUGAGAGGCUGGGCAAUACUCAAUGCACUUUGGCAUUUGCAUGGUGUCUUCACAACAGCACAGCAAUAAACAUUGUGAUUGUGUGGACAUGCUGACUCUCCCCAGUCUGCUUUUCUUUUCCCCACUCUUGCGGUCGCACUAGUGUGGAAUUCUCGGGUGUCAAGG
B7: ENSMUSG00000022095.270|Fam160b2|25:45;92:96;228:233 (ssRNA)
RNA: GGGAGUUCUACAGUCCGACGAUCGCUUCGAUAUCCGCAUGCUAAGAGCGAGCUAUGAAUGAAUGUGACACACACACACACACACACACAGAGAGAGAGAGAGAGAGAGAGAGCUGUGAGUACACAUGGGUGCUGCACACGGACAGGAGCAGAUCUUGGUGGAGUGGGUCUACACUUGAGAUUUGUACUCGUUUGAGAGGCUGGGCAAUACUCAAUGCACUUUGGCAUUUGCAUGGUGUCUUCACAACAGCACAGCAAUAAACAUUGUGAUACACACGACAUGCUGACUCUCCCCAGUCUGCUUCUCUUGCGGUCGCACUAGUGUGGAAUUCUCGGGUGUCAAGG
B8: ENSMUSG00000022095.272|Fam160b2|13:33;80:84;216:221 (ssRNA)
RNA: GGGAGUUCUACAGUCCGACGAUCGCUUCGAUAUCCGCAUGCUAGAAUGAAUGUGACACACACACACACACACACACAGAGAGAGAGAGAGAGAGAGAGAGCUGUGAGUACACAUGGGUGCUGCACACGGACAGGAGCAGAUCUUGGUGGAGUGGGUCUACACUUGAGAUUUGUACUCGUUUGAGAGGCUGGGCAAUACUCAAUGCACUUUGGCAUUUGCAUGGUGUCUUCACAACAGCACAGCAAUAAACAUUGUGAUACACACGACAUGCUGACUCUCCCCAGUCUGCUUUUCUUUUCCCCACUCUUGCGGUCGCACUAGUGUGGAAUUCUCGGGUGUCAAGG
B9: ENSMUSG00000022095.271|Fam160b2 (ssRNA)
RNA: GGGAGUUCUACAGUCCGACGAUCGCUUCGAUAUCCGCAUGCUAAGCUAUGAAUGAAUGUGAGUGUGUGUGUGUGUGUGUGUGAGAGAGAGAGAGAGAGAGAGAGAGCUGUGAGUACACAUGGGUGCUGGUGUGGGACAGGAGCAGAUCUUGGUGGAGUGGGUCUACACUUGAGAUUUGUACUCGUUUGAGAGGCUGGGCAAUACUCAAUGCACUUUGGCAUUUGCAUGGUGUCUUCACAACAGCACAGCAAUAAACAUUGUGAUUGUGUGGACAUGCUGACUCUCCCCAGUCUGCUUUUCUUUCUCUUGCGGUCGCACUAGUGUGGAAUUCUCGGGUGUCAAGG
B10: ENSMUSG00000022095.271|Fam160b2|19:39;86:90;222:227 (ssRNA)
RNA: GGGAGUUCUACAGUCCGACGAUCGCUUCGAUAUCCGCAUGCUAAGCUAUGAAUGAAUGUGACACACACACACACACACACACAGAGAGAGAGAGAGAGAGAGAGAGCUGUGAGUACACAUGGGUGCUGCACACGGACAGGAGCAGAUCUUGGUGGAGUGGGUCUACACUUGAGAUUUGUACUCGUUUGAGAGGCUGGGCAAUACUCAAUGCACUUUGGCAUUUGCAUGGUGUCUUCACAACAGCACAGCAAUAAACAUUGUGAUACACACGACAUGCUGACUCUCCCCAGUCUGCUUUUCUUUCUCUUGCGGUCGCACUAGUGUGGAAUUCUCGGGUGUCAAGG
B11: ENSMUSG00000022095.268|Fam160b2|37:57;104:108;240:245 (ssRNA)
RNA: GGGAGUUCUACAGUCCGACGAUCGCUUCGAUAUCCGCAUGCUAAGAGAGAGAGAGAGAGCGAGCUAUGAAUGAAUGUGACACACACACACACACACACACAGAGAGAGAGAGAGAGAGAGAGAGCUGUGAGUACACAUGGGUGCUGCACACGGACAGGAGCAGAUCUUGGUGGAGUGGGUCUACACUUGAGAUUUGUACUCGUUUGAGAGGCUGGGCAAUACUCAAUGCACUUUGGCAUUUGCAUGGUGUCUUCACAACAGCACAGCAAUAAACAUUGUGAUACACACGACAUGCUGACUCUCCUCUUGCGGUCGCACUAGUGUGGAAUUCUCGGGUGUCAAGG
B12: ENSMUSG00000022095.273|Fam160b2 (ssRNA)
RNA: GGGAGUUCUACAGUCCGACGAUCGCUUCGAUAUCCGCAUGCUAAUGUGAGUGUGUGUGUGUGUGUGUGUGAGAGAGAGAGAGAGAGAGAGAGAGCUGUGAGUACACAUGGGUGCUGGUGUGGGACAGGAGCAGAUCUUGGUGGAGUGGGUCUACACUUGAGAUUUGUACUCGUUUGAGAGGCUGGGCAAUACUCAAUGCACUUUGGCAUUUGCAUGGUGUCUUCACAACAGCACAGCAAUAAACAUUGUGAUUGUGUGGACAUGCUGACUCUCCCCAGUCUGCUUUUCUUUUCCCCAAGCUUUCUCUUGCGGUCGCACUAGUGUGGAAUUCUCGGGUGUCAAGG
B13: ENSMUSG00000022095.270|Fam160b2 (ssRNA)
RNA: GGGAGUUCUACAGUCCGACGAUCGCUUCGAUAUCCGCAUGCUAAGAGCGAGCUAUGAAUGAAUGUGAGUGUGUGUGUGUGUGUGUGUGAGAGAGAGAGAGAGAGAGAGAGAGCUGUGAGUACACAUGGGUGCUGGUGUGGGACAGGAGCAGAUCUUGGUGGAGUGGGUCUACACUUGAGAUUUGUACUCGUUUGAGAGGCUGGGCAAUACUCAAUGCACUUUGGCAUUUGCAUGGUGUCUUCACAACAGCACAGCAAUAAACAUUGUGAUUGUGUGGACAUGCUGACUCUCCCCAGUCUGCUUCUCUUGCGGUCGCACUAGUGUGGAAUUCUCGGGUGUCAAGG
B14: ENSMUSG00000022095.269|Fam160b2 (ssRNA)
RNA: GGGAGUUCUACAGUCCGACGAUCGCUUCGAUAUCCGCAUGCUAAGAGAGAGAGCGAGCUAUGAAUGAAUGUGAGUGUGUGUGUGUGUGUGUGUGAGAGAGAGAGAGAGAGAGAGAGAGCUGUGAGUACACAUGGGUGCUGGUGUGGGACAGGAGCAGAUCUUGGUGGAGUGGGUCUACACUUGAGAUUUGUACUCGUUUGAGAGGCUGGGCAAUACUCAAUGCACUUUGGCAUUUGCAUGGUGUCUUCACAACAGCACAGCAAUAAACAUUGUGAUUGUGUGGACAUGCUGACUCUCCCCAGUCUCUUGCGGUCGCACUAGUGUGGAAUUCUCGGGUGUCAAGG
B15: ENSMUSG00000022095.268|Fam160b2 (ssRNA)
RNA: GGGAGUUCUACAGUCCGACGAUCGCUUCGAUAUCCGCAUGCUAAGAGAGAGAGAGAGAGCGAGCUAUGAAUGAAUGUGAGUGUGUGUGUGUGUGUGUGUGAGAGAGAGAGAGAGAGAGAGAGAGCUGUGAGUACACAUGGGUGCUGGUGUGGGACAGGAGCAGAUCUUGGUGGAGUGGGUCUACACUUGAGAUUUGUACUCGUUUGAGAGGCUGGGCAAUACUCAAUGCACUUUGGCAUUUGCAUGGUGUCUUCACAACAGCACAGCAAUAAACAUUGUGAUUGUGUGGACAUGCUGACUCUCCUCUUGCGGUCGCACUAGUGUGGAAUUCUCGGGUGUCAAGG

What follows are binders tested against TDP-43 (Homo sapiens, UniProt Q13148 1-414) (assay: RNA Bind-n-Seq with designed 260-mer pool; 25 mM Tris-HCl, 150 mM KCl, 3 mM MgCl2, BSA (printed 500 mg/mL), 20 units/mL SUPERase IN; pH not stated; 500 nM RNA pool, 1 h, 4 C; TDP-43 5, 50, 500 nM; high values mean tight binding). Settings: protein: recombinant; tags: SBP (GST cleaved off with PreScission; pGEX-GST-SBP).
Chain of TDP-43 (Q13148 whole entry): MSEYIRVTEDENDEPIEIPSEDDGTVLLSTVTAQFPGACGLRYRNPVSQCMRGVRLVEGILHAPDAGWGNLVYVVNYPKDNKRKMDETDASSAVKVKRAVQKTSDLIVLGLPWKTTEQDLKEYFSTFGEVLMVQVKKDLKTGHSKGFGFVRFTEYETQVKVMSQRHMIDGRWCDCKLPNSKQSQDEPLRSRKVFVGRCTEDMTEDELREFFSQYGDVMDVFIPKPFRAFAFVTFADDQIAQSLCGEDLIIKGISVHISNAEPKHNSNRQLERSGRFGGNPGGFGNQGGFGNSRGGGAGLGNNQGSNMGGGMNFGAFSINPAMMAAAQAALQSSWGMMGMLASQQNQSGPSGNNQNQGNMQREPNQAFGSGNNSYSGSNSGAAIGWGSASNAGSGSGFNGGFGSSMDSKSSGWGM
How it was run: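 Recombinant SBP-tagged TDP-43 at 5, 50 or 500 nM was captured on streptavidin beads, then incubated 1 h at 4 °C with 500 nM of an in vitro-transcribed 260-nt 3′ UTR oligo pool in 25 mM Tris-HCl, 150 mM KCl, 3 mM MgCl2, BSA and SUPERase IN. Bound RNA was washed, eluted with biotin, reverse transcribed, PCR-amplified and sequenced. Binding is R, each oligo's mapped-read-normalized abundance in the bound sample divided by its abundance in input. Duplicates used two independent protein batches.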

Binder | binding signal
B1 | 0.553 R (bound/input frequency ratio)
B2 | 0.69 R (bound/input frequency ratio)
B3 | 0.821 R (bound/input frequency ratio)
B4 | 4.83 R (bound/input frequency ratio)
B5 | 4.63 R (bound/input frequency ratio)
B6 | 5.79 R (bound/input frequency ratio)
B7 | 4.7 R (bound/input frequency ratio)
B8 | 4.46 R (bound/input frequency ratio)
B9 | 7.64 R (bound/input frequency ratio)
B10 | 4.21 R (bound/input frequency ratio)
B11 | 6.08 R (bound/input frequency ratio)
B12 | 5.83 R (bound/input frequency ratio)
B13 | 7.19 R (bound/input frequency ratio)
B14 | 7.25 R (bound/input frequency ratio)
B15 | 6.67 R (bound/input frequency ratio)

From PMC12864922, “TDP-43 directly inhibits mRNA accumulation in neurites through modulation of mRNA stability”
